From PubChem BioAssay (Tox21) come the findings set out here.

Assay [1] can be described thus: qHTS assay to identify small molecule antagonists of the glucocorticoid receptor (GR) signaling pathway - cell viability counter screen (AID 720693). Further: nearly all actives have a fitted effect of over 55% in size. Further: potency means the concentration at half of the fitted maximal effect. A general note: Quantitative high-throughput screening tests each substance at several concentrations.
Assay [2] can be described thus: qHTS assay for identifying genotoxic compounds that show differential cytotoxicity against isogenic chicken DT40 cell lines with known DNA damage response pathways - wild type cell line (AID 743012). Further: nearly all actives have a fitted effect of over 60% in size. Further: potency means the concentration at half of the fitted maximal effect. Summed up:
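Viability by ATP luminescence (CellTiter-Glo, 30 min RT) after 40 h compound treatment at 37 C/5% CO2, using 300 parental DNA repair-proficient DT40 cells per well.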

Assay [3] can be described thus: qHTS assay for identifying genotoxic compounds that show differential cytotoxicity against isogenic chicken DT40 cell lines with known DNA damage response pathways - Rev3 mutant cell line (AID 743014). Further: nearly all actives have a fitted effect of over 55% in size. Further: potency means the concentration at half of the fitted maximal effect.
Assay [4] is described as follows: qHTS assay to identify small molecule antagonists of the androgen receptor (AR) signaling pathway - cell viability counter screen (AID 743033; further: nearly all actives have a fitted effect of over 45% in size).
The target of assay [5] is Androgen receptor (Homo sapiens) (UniProt P10275). Put plainly: qHTS assay to identify small molecule antagonists of the androgen receptor (AR) signaling pathway (AID 743035; active means well fitted inhibition curve with a large enough effect in the signal ratio in the repeat runs, not every such curve was filed as active; the % refers to the signal ratio). Summed up:
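Antagonist mode: AR-bla HEK293 cells co-treated with test compounds and agonist R1881 for 16 h at 37C, 5% CO2. Beta-lactamase activity read as FRET fluorescence after 2 h room-temperature substrate loading.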

Assay [6] shares this target. The experiment in a line: qHTS assay to identify small molecule agonists of the androgen receptor (AR) signaling pathway (AID 743036; active means well fitted activation curve with a large enough effect in the signal ratio in the repeat runs, with a control signal flat, not every such curve was filed as active; the % refers to the signal ratio). The method, boiled down: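 Cell-based FRET reporter assay: HEK293 line with a UAS-beta-lactamase construct, compounds added in DMSO, 16 h exposure at 37C, then 2 h substrate step at room temperature and fluorescence intensity read.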

The target is the same in assay [7]. Put plainly: qHTS assay to identify small molecule agonists of the androgen receptor (AR) signaling pathway using the MDA cell line (AID 743040; further: nearly all actives have a fitted effect of over 20% in size). To be noted: MDA-kb2 AR-luc cells, MMTV luciferase, 16 h; activity change: at 70.3 µM (top of the series), stronger effect = higher value. Summed up: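 Luciferase read-out, ONE-Glo, 30 min RT. Cells: MDA-kb2 AR-luc, MMTV promoter with AR and GR response elements. Compound exposure 16 h, 37C, 0% CO2, after 5 h pre-incubation. qHTS agonist mode.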

The nature of assay [8]: qHTS assay to identify small molecule antagonists of the androgen receptor (AR) signaling pathway using the MDA cell line - cell viability counter screen (AID 743041; further: nearly all actives have a fitted effect of over 45% in size). The method, boiled down: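 Cytotoxicity counter screen: MDA-kb2 AR-luc cells, compound + R1881, 16 h, 37C, 0% CO2; CellTiter-Fluor added at 15.5 h, fluorescence read after 30 min.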
In assay [9] the target is Androgen receptor (Homo sapiens) (UniProt P10275). The experiment in a line: qHTS assay to identify small molecule antagonists of the androgen receptor (AR) signaling pathway using the MDA cell line (AID 743042; further: nearly all actives have a fitted effect of over 55% in size). The method, boiled down: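 MDA-kb2 breast carcinoma cells carrying MMTV-luciferase (AR/GR responsive) were co-treated with compounds and the agonist R1881 for 16 h at 37C. Inhibition read as ONE-Glo luminescence; CellTiter-Fluor fluorescence measured in parallel for cytotoxicity.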
Sequence of Androgen receptor (Homo sapiens) (P10275 whole entry, looked up): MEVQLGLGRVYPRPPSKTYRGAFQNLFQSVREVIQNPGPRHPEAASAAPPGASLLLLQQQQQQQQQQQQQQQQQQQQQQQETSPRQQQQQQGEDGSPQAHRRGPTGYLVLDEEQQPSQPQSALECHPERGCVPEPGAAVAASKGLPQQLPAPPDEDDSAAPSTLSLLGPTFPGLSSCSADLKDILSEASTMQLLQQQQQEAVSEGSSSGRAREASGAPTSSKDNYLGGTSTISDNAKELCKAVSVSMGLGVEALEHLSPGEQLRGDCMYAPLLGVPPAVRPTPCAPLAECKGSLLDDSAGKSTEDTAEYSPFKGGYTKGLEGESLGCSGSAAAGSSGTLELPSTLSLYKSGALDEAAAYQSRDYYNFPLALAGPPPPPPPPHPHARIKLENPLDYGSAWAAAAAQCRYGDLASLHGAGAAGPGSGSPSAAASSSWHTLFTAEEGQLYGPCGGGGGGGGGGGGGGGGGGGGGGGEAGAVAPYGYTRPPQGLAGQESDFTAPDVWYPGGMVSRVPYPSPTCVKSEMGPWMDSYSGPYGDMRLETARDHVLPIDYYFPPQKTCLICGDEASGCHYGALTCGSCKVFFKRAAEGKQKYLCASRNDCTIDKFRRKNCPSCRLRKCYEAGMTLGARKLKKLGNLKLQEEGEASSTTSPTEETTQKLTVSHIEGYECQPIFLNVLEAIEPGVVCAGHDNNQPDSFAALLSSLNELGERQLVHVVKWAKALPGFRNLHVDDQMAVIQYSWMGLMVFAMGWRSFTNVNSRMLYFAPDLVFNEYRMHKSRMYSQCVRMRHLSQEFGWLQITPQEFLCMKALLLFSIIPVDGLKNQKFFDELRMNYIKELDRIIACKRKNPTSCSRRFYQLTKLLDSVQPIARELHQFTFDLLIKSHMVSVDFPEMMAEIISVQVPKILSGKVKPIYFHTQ

Assay [10] can be described thus: qHTS assay to identify small molecule antagonists of the thyroid receptor (TR) signaling pathway - cell viability counter screen (AID 743064). Further: nearly all actives have a fitted effect of over 50% in size. Further: potency means the concentration at half of the fitted maximal effect. The method, boiled down:
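In rat pituitary GH3.TRE-Luc reporter cells co-exposed to compound and 1 nM T3 for 23.5 h, cytotoxicity was assessed with CellTiter-Fluor in the same wells, read by fluorescence.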

A short description of assay [11]: qHTS assay to identify small molecule antagonists of the thyroid receptor (TR) signaling pathway (AID 743065). Further: nearly all actives have a fitted effect of over 55% in size. Further: potency means the concentration at half of the fitted maximal effect. Summed up:
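GH3.TRE-Luc rat pituitary cells (two TREs driving luciferase) were dosed with compound, then stimulated with 1 nM T3 (final) for 23.5 h at 37 C. ONE-Glo luminescence was the read-out, with CellTiter-Fluor fluorescence as the cytotoxicity counter-screen.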

The test system of assay [12] is thyroid hormone receptor (rat, GH3 cells). Put plainly: qHTS assay to identify small molecule agonists of the thyroid receptor (TR) signaling pathway (AID 743066; calls by dose curve).
A short description of assay [13]: qHTS assay to identify small molecule antagonists of the estrogen receptor alpha (ER-alpha) signaling pathway - cell viability counter screen (AID 743074; calls by dose curve;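 further: HEK293 cells carrying ER-alpha-UAS-bla reporter stimulated with 17beta-estradiol; nearly all actives have a fitted effect of over 45% in size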).
The target in assay [14] is Estrogen receptor (Homo sapiens) (UniProt P03372). Put plainly: qHTS assay to identify small molecule agonists of the estrogen receptor alpha (ER-alpha) signaling pathway (AID 743075; calls by dose curve;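 further: HEK293 GripTite cells with ER-alpha and UAS-driven beta-lactamase reporter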).
Sequence of Estrogen receptor (Homo sapiens) (P03372 whole entry, looked up): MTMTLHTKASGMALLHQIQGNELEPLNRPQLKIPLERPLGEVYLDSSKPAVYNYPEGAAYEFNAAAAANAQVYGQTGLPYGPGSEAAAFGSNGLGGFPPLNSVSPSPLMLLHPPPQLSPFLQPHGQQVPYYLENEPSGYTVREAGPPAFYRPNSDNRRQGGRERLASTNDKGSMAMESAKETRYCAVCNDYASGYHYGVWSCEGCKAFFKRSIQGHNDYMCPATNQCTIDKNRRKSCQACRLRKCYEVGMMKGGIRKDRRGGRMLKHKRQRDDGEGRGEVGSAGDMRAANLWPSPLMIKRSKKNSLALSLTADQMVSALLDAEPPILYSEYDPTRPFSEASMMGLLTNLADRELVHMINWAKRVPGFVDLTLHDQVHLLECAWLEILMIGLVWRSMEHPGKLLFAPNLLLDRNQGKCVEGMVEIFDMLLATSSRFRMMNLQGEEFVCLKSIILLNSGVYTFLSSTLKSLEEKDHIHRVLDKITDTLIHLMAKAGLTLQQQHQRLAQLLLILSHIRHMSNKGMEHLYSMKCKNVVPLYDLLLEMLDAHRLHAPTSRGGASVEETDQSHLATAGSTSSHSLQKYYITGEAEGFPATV
Assay [15] has the same target. Put plainly: qHTS assay to identify small molecule agonists of the estrogen receptor alpha (ER-alpha) signaling pathway using the BG1 cell line (AID 743079). Further: nearly all actives have a fitted effect of over 20% in size. Further: potency means the concentration at half of the fitted maximal effect.
The nature of assay [16]: qHTS assay to identify small molecule antagonists of the estrogen receptor alpha (ER-alpha) signaling pathway using the BG1 cell line (AID 743080; calls by dose curve;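 further: BG1 cells stimulated with 17beta-estradiol alongside compound; nearly all actives have a fitted effect of over 25% in size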; further: potency means the concentration at half of the fitted maximal effect). The method, boiled down:
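Luciferase inhibition measured with ONE-Glo after 30 min at RT in BG1Luc4E2 cells given test compounds and 17beta-estradiol for 21.5 h at 37 C; CellTiter-Fluor viability read in the same wells beforehand.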

Assay [17] in a line: qHTS assay to identify small molecule antagonists of the estrogen receptor alpha (ER-alpha) signaling pathway using the BG1 cell line - cell viability counter screen (AID 743081).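 Further: compound given together with 17beta-estradiol as the ER stimulus; nearly all actives have a fitted effect of over 45% in size.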
For a further assay, the target named is Aromatase (Homo sapiens) (UniProt P11511). Put plainly: qHTS assay to identify aromatase inhibitors (AID 743083). Further: nearly all actives have a fitted effect of over 55% in size.
Sequence of Aromatase (Homo sapiens) (P11511 whole entry, looked up): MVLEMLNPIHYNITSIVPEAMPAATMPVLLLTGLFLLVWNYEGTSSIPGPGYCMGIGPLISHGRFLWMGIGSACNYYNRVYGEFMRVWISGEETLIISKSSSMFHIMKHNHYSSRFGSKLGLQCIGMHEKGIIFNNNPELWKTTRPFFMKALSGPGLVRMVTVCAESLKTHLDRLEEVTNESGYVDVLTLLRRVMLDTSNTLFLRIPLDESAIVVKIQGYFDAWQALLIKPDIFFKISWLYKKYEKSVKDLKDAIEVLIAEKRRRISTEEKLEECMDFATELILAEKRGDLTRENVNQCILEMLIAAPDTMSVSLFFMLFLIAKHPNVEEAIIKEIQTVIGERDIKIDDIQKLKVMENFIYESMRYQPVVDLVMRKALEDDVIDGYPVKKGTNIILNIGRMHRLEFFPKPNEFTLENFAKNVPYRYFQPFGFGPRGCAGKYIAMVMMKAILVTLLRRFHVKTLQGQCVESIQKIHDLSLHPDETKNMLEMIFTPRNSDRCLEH
The nature of assay [18]: qHTS assay for identifying genotoxic compounds that show differential cytotoxicity against isogenic chicken DT40 cell lines with known DNA damage response pathways - Rad54/Ku70 mutant cell line (AID 743015). Further: nearly all actives have a fitted effect of over 60% in size. Further: potency means the concentration at half of the fitted maximal effect.
Assay [19] addresses Estrogen receptor (Homo sapiens) (UniProt P03372). The experiment in a line: qHTS assay to identify small molecule antagonists of the estrogen receptor alpha (ER-alpha) signaling pathway (AID 743069; active means well fitted curve in the direction sought with a large enough effect in the signal ratio in the repeat runs, not every such curve was filed as active; the % refers to the signal ratio). Summed up: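 Beta-lactamase FRET fluorescence is read after 2 hr at room temperature with LiveBLAzer B/G substrate. Before that, ER-alpha-bla HEK293 cells sit 4 hr after plating, then receive compound plus 17beta-estradiol and incubate 18 hr at 37C.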

Values joined by “and” are separate entries in the source; they are usually repeats but may differ in a detail not shown here. Identical values can stand only once. Records with an inconclusive call do not appear. The source holds several records for some structures; these can differ, active in one and inactive in another. Active and inactive are the calls of the source. Unless noted, the call rests on the fitted dose curve; in most records, active means well fitted curve in the direction sought with a large enough effect in the repeat runs; inconclusive means weak or mixed curves; inactive means no such curve, though single readings can be large; an effect the other way counts as inactive or inconclusive.

As to `CCN(CC)C(=O)/C(Cl)=C(\C)OP(=O)(OC)OC`, the Potency result in assay [1], in [2], in assay [3], in [4], in [5] and in [6] was “inactive” in each case. Besides, the Potency result in assay [7], in assay [8], in assay [9], in assay [10], in [11] and in [12] was “inactive” each time. Besides, the Potency entry (in assay [13]; in assay [14]; in assay [15]; in [16]; in assay [17]; with Aromatase (Homo sapiens)) was “inactive” each time.

`COc1ccc(C=O)cc1`: the Potency entry in [1], in [2], in [3], in assay [4], in assay [8] and in assay [10] was “inactive” in each case. Also, the Potency result in assay [11], in assay [12], in [13], in [14], in assay [15] and in [16] was “inactive” in each case. Further, the Potency entry (in assay [17]; with Aromatase (Homo sapiens)) was “inactive” each time.

On to `CNC(=O)Oc1cccc2c1OC(C)(C)O2`, for which the Potency entry in assay [1], in [2], in [3], in [18], in [4] and in assay [8] was “inactive” each time. For the same compound, the Potency entry in [10], in assay [13], in [14], in [15], in assay [16] and in assay [17] was “inactive” in each case. For the same compound, in the assay with Aromatase (Homo sapiens), the Potency entry is “inactive”.

On to `c1ccc(P(c2ccccc2)c2ccccc2)cc1`, for which the Potency result in assay [1], in [4], in assay [8], in assay [10], in [12] and in assay [19] was “inactive” throughout. The Potency result (in [13]; in [14]; in assay [15]; in [16]; in [17]; with Aromatase (Homo sapiens)) was “inactive” in each case. Besides, the Potency in assay [2] is 55.5 µM (active) and 61.1 µM (active); in [3], 12.4 µM (active) and 61.1 µM (active); in assay [18], 19.7 µM (active) and 54.5 µM (active).

On to `N[C@@H](Cc1ccc(N(CCCl)CCCl)cc1)C(=O)O`, for which the Potency result in assay [1], in assay [4], in assay [8] and in [17] was “inactive” in each case. Moreover, the Potency is 944 nM (active) and 8.28 µM (active) in [2]; 75 nM (active) and 117 nM (active) in assay [3]; 2.37 µM (active) and 8.28 µM (active) in assay [18]; 10.6 µM (active) and 26.2 µM (active) in assay [10].

For `CCOC(=O)C(C)OC(=O)c1cc(Oc2ccc(C(F)(F)F)cc2Cl)ccc1[N+](=O)[O-]` (configuration not stated), the Potency entry in [1], in [4], in assay [8], in assay [10], in [12] and in [13] was “inactive” in each case. The Potency entry (in assay [14]; in assay [17]; with Aromatase (Homo sapiens)) was “inactive” each time. Besides, the Potency in [2] is 24.3 µM (active); in assay [3] it was 27.3 µM (active); in assay [18] it was 21.7 µM (active); in [16], 48.3 µM (active).

With `O=[N+]([O-])c1cccc2ccccc12`, the Potency result in assay [1], in assay [2], in assay [3], in [4], in assay [8] and in assay [10] was “inactive” in each case. For the same compound, the Potency entry in assay [11], in assay [12], in [13], in assay [14], in assay [15] and in assay [16] was “inactive” in each case. For the same compound, the Potency entry (in assay [17]; with Aromatase (Homo sapiens)) was “inactive” in each case.

Regarding `CCCCNC(=O)n1c(NC(=O)OC)nc2ccccc21`, the Potency result in assay [1], in assay [6], in assay [7], in [8], in assay [9] and in [12] was “inactive” throughout. Further, the Potency result (in assay [19]; in [13]; in [14]; in [16]; in [17]; with Aromatase (Homo sapiens)) was “inactive” throughout. Besides, the Potency in assay [2] was 9.64 µM (active) and 8.63 µM (active); in assay [3] it was 5.42 µM (active) and 6.86 µM (active); in assay [18], 6.82 µM (active) and 8.63 µM (active); in assay [11], 7.66 µM (active) and 8.63 µM (active); in [15], 34.4 µM (active).

Take `c1nc[nH]n1`: the Potency result in assay [1], in assay [2], in [3], in assay [18], in assay [4] and in assay [8] was “inactive” each time. Further, the Potency result in assay [10], in assay [13], in assay [14], in assay [15], in assay [16] and in [17] was “inactive” in each case. For the same compound, the Potency result with Aromatase (Homo sapiens) was “inactive”.

Turning to `Cc1cc(Cl)ccc1OCCCC(=O)O`, the Potency result in assay [1], in assay [2], in assay [3], in assay [4], in assay [7] and in assay [8] was “inactive” each time. Also, the Potency result (in assay [9]; in assay [10]; in assay [11]; in [12]; in [17]; with Aromatase (Homo sapiens)) was “inactive” in each case.

Take `CCC(CC)Nc1c([N+](=O)[O-])cc(C)c(C)c1[N+](=O)[O-]`: the Potency entry in assay [1], in assay [3], in assay [4], in assay [8], in assay [12] and in assay [13] was “inactive” each time. Besides, the Potency entry in assay [17] was “inactive”.

With `O=c1oc2ccccc2c(O)c1C(CC(O)c1ccc(-c2ccc(Br)cc2)cc1)c1ccccc1` (configuration not stated), the Potency was 23.9 µM (active) and 46.3 µM (active) in [1]; 29.8 µM (active) and 57.9 µM (active) in assay [11]. The Potency entry in assay [2], in assay [3], in [4], in assay [8], in [12] and in assay [13] was “inactive” throughout. Besides, the Potency entry (in assay [14]; in assay [15]; in assay [16]; in assay [17]; in the assay with Aromatase (Homo sapiens)) was “inactive” throughout.

As to `CCCCOCCOP(=O)(OCCOCCCC)OCCOCCCC`, the Potency entry in assay [1], in assay [4], in assay [8], in assay [12], in [14] and in assay [15] was “inactive” each time. Further, the Potency entry (in assay [16]; in assay [17]; with Aromatase (Homo sapiens)) was “inactive” each time. Moreover, the Potency in assay [3] is 54.5 µM (active); in assay [18] it was 48.6 µM (active); in [10], 54.5 µM (active) and inactive; in assay [11], 24.4 µM (active) and 19.3 µM (active).

Take `CC(C)(C)c1ccccc1O`: the Potency entry in [1], in assay [4], in assay [8], in assay [10], in [11] and in assay [12] was “inactive” in each case. The Potency result (in [13]; in assay [17]; with Aromatase (Homo sapiens)) was “inactive” in each case. Also, in assay [3], the Potency was 61.1 µM (active).

For the compound `COP(=S)(OC)Oc1ccc([N+](=O)[O-])cc1`, the Potency result in [1], in assay [4], in assay [8], in assay [10], in assay [11] and in assay [12] was “inactive” throughout. Also, the Potency result (in assay [13]; in assay [14]; in assay [16]; in assay [17]; in the assay with Aromatase (Homo sapiens)) was “inactive” throughout. The Potency in [15] is 48.6 µM (active) and inactive.
